The values below come from PubChem BioAssay (NCI).

The panel holds about 79,000 compounds, 15% with a hit somewhere; the sample as a whole holds those more often. A number with no mark means an inactive call. The source made the active and inactive calls. Cut-off read from the data, not from the text of the source: active = growth inhibition above about 70%; inactive = the rest. *1 amine or outer side, *2 acyl side, *3 side chain or, on linkers, in order; H or OH if unused. Where a SMILES comes first, the peptide text is derived from it. Bridges are numbered along the chain shown (N, C = ends). Roman numbers before positions name the chains, in order. [ ]: non-standard residue; d: D form. Actinocin(1to9) = Cc1c2oc3c(C)ccc(C(=O)[*:2])c3nc-2c(C(=O)[*:1])c(N)c1=O; NMeY = CN[CH](Cc1ccc(O)cc1)C(=O)O; Sar = CNCC(=O)O

Test [1] can be described thus: NCI Yeast Anticancer Drug Screen. Data for the rad50 strain (AID 155).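 Note: 0% = growth of vehicle-only cultures of the same strain.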 To be noted: S. cerevisiae rad50 strain growth inhibition; at 50.0 µM; hits give high values. An outline of the steps:
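Cells are treated with compound, grown, and their growth is then scored against vehicle-only cultures of the same repair-deficient yeast strain.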

Test [2] in a line: NCI Yeast Anticancer Drug Screen. Data for the mec2-1 strain (AID 157). The settings on record: S. cerevisiae mec2-1 strain, at 50.0 µM, hits give high values. An outline of the steps: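 Growth inhibition is read against vehicle-treated controls after compound exposure of the mec2-1 yeast strain, which is defective in DNA damage repair or cell cycle control.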
The nature of test [3]: NCI Yeast Anticancer Drug Screen. Data for the sgs1 mgt1 strain (AID 161).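 Note: 0% = growth of cultures given vehicle only.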 The settings on record: S. cerevisiae sgs1 mgt1 strain, at 50.0 µM, hits give high values. An outline of the steps: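 Compounds are added to genetically altered yeast, and growth is compared with cultures given vehicle alone to give percent inhibition.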
Test [4] is described as follows: NCI Yeast Anticancer Drug Screen. Data for the cln2 rad14 strain (AID 165).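 Note: 0% = growth equal to vehicle treated cultures.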 To be noted: S. cerevisiae cln2 rad14 strain, at 50.0 µM, hits give high values. In short, it runs like this:
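Growth inhibition, relative to vehicle-treated controls, is the read-out. The test organism is a yeast strain with defined genetic alterations, cln2 rad14.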

Test [5] can be described thus: NCI Yeast Anticancer Drug Screen. Data for the bub3 strain (AID 167). To be noted: S. cerevisiae bub3 mutant strain, at 50.0 µM, hits give high values. In short, it runs like this: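 Part of a panel of yeast mutants defective in DNA damage repair or cell cycle regulation. Each strain is grown with compound, and inhibition is calculated relative to solvent-treated cultures.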

Test [6] is described as follows: NCI Yeast Anticancer Drug Screen. Data for the mlh1 rad18 strain (AID 175). To be noted: S. cerevisiae mlh1 rad18 strain growth inhibition; at 50.0 µM; hits give high values. An outline of the steps: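 Cells of a genetically altered yeast strain, deficient in DNA damage repair, were treated with compound. Their growth was then compared with that of vehicle-treated cultures to give inhibition.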

For the compound `O=C1CCNC(=O)N1`, the growth inhibition is 33.7% in test [1]; -7.35% in test [2]; 4.75% in test [3]; 21.1% in test [4]; -10.2% in test [5]; 23.4% in test [6].

As for `COc1ccc2[nH]cc(CC(NC(C)=O)C(=O)O)c2c1` (centres undefined), the growth inhibition in test [1] is 1.75%; in test [2] it was -0.9%; in test [3], 1.55%; in test [4] it was -0.5%; in test [5] it was 3.85%; in test [6], -1.25%.

As for `COc1ccc(CC2C(=O)OC(C)C(NC(=O)c3c4nc5c(C(=O)NC6C(=O)NC(C(C)C)C(=O)N7CCCC7C(=O)N(C)CC(=O)N(C)C(Cc7ccc(OC)cc7)C(=O)OC6C)ccc(C)c5oc-4c(C)c(=O)c3N)C(=O)NC(C(C)C)C(=O)N3CCCC3C(=O)N(C)CC(=O)N2C)cc1` (centres undefined) (I: TVP[Sar][NMeY](Me) / II: TVP[Sar][NMeY](Me); ester I:1-I:C, II:1-II:C; linker I:N-II:N via Actinocin(1to9); configuration not given here), the growth inhibition in test [1] was -3%; in test [2], -3.65%; in test [3] it was -26.1%; in test [4] it was 8.5%; in test [5], -25.8%; in test [6], -24.7%.

In the case of `O=C(/C=C/C(=O)NCCc1ccccc1)NCCc1ccccc1`, the growth inhibition is -13.4% in test [1]; 0.85% in test [2]; 9.15% in test [3]; -7.45% in test [4]; 46.4% in test [5]; 17.4% in test [6].

As for `CCCCCCC(=O)OC(C)CC(C)C` (centres undefined), the growth inhibition in test [1] is 6.25%; in test [2], 2.75%; in test [3], -0.75%; in test [4], -11.2%; in test [5], -3.7%; in test [6], 24.2%.

On to `CCO/C=N/n1c(C(=O)NCCCOC)nc2ccccc2c1=O`, for which the growth inhibition in test [1] was -6.25%; in test [2], -20.3%; in test [3], 7.4%; in test [4], -5.6%; in test [5] it was 4.9%; in test [6], 1.75%.

In the case of `O=C(CC1(O)CCCCC1)Nc1ccccc1`, the growth inhibition in test [1] was 1.9%; in test [2] it was -8.45%; in test [3], -8.4%; in test [4] it was -54.6%; in test [5], 4.6%; in test [6] it was -13.1%.

Regarding `C[C@H]1O[C@@H](C(C)(C)C)OC(=O)[C@@H]1C(OC(=O)c1ccccc1)c1cccc2ccccc12` (some centres undefined), the growth inhibition is -0.1% in test [1]; 3.15% in test [2]; 12.1% in test [3]; 25.3% in test [4]; -3.45% in test [5]; 8% in test [6].

As for `COC(=O)CCc1ccc(N)cc1`, the growth inhibition in test [1] was 4.85%; in test [2] it was -2.95%; in test [3], 9.5%; in test [4], -4.3%; in test [5], -2.1%; in test [6] it was 2.9%.

On to `CC(=O)C1(N=Nc2ccc(S(N)(=O)=O)cc2)CCOC1=O` (centres undefined), for which the growth inhibition in test [1] is 1.35%; in test [2], -11.3%; in test [3] it was -27.1%; in test [4], 32.4%; in test [5], -29.4%; in test [6], 22.7%.

As to `C=C(C)C(=O)OC1C(C(C)CCCO)=C(CO)CC2OC(=O)C(=C)C21` (centres undefined), the growth inhibition is -15.9% in test [1]; -29.1% in test [2]; -14.5% in test [3]; -7.7% in test [4]; -10.3% in test [5]; -29.1% in test [6].

In the case of `Clc1ccc(-c2oc(-c3ccc(Cl)cc3)c3ccccc23)cc1`, the growth inhibition in test [1] is -3.85%; in test [2], -13.2%; in test [3], 4.75%; in test [4], -78.2%; in test [5], -15.5%; in test [6] it was -23.6%.

On to `Clc1cnc2ccccc2c1`, for which the growth inhibition in test [1] is 24.4%; in test [2], 6%; in test [3] it was 14.1%; in test [4], 22.8%; in test [5], 2.7%; in test [6], 28.8%.

`Cc1cc2c(c(C(=O)NCCC(=O)O)c1)Oc1c(cc(C)cc1C(=O)NCCC(=O)O)S2`: the growth inhibition was -26.9% in test [1]; -13.6% in test [2]; -8.2% in test [3]; 3.95% in test [4]; -44.1% in test [5]; -2.65% in test [6].

As for `CC(=O)NC(C)CC1=CC(=O)C(C)=CC1=O` (centres undefined), the growth inhibition in test [1] is 1.45%; in test [2], -13.4%; in test [3], -16.1%; in test [4], -33.7%; in test [5] it was -18.9%; in test [6] it was -11.6%.

Take `N#C/C(=C/c1cccc2ccccc12)C(N)=O`: the growth inhibition in test [1] was 21.6%; in test [2] it was 32.9%; in test [3], 28.4%; in test [4] it was 6.2%; in test [5], 28.6%; in test [6] it was 26.1%.

For `NC(=O)CCCCCCCC(=O)O`, the growth inhibition in test [1] was -0.9%; in test [2], -5.7%; in test [3], -13.4%; in test [4], 1.45%; in test [5], -10.6%; in test [6] it was -22.9%.

As to `COc1cc(NCc2c(O)ccc3ccccc23)c2ncccc2c1`, the growth inhibition in test [1] was 46.1%; in test [2], 28.1%; in test [3] it was 13.1%; in test [4], -11.2%; in test [5], 7.75%; in test [6] it was 62.8%.

For the compound `COC(=O)c1ccc(NCC2=CC(=O)c3ccccc3C2=O)cc1`, the growth inhibition in test [1] is 46.9%; in test [2], 38%; in test [3], 59%; in test [4] it was 48.4%; in test [5] it was 54%; in test [6] it was 88% (active).
